# Inconclusive results are not listed. Entries that show only a call come without a potency. Active and inactive are the calls of the source. Calls come from the whole dose curve; as a rule, active = well fitted curve in the direction sought with a large enough effect; inconclusive = small, poorly fitted or top-dose-only effect, or another doubt; inactive = no such curve, though single readings can be large; an effect the other way counts as inactive or inconclusive.
# Tests used:
# [1] = molecular target: Ubiquitin carboxyl-terminal hydrolase 1 (Homo sapiens) (UniProt O94782); experiment: Inhibitors of USP1/UAF1: Pilot qHTS (AID 504865); note: nearly all actives have a fitted effect of over 35% in size; note: potency is the fitted concentration of half-maximal effect
# Outline: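 Enzyme-free wells gave the negative control, while test wells held 1nM USP1/UAF1 preincubated with compound for 15 min at room temperature. Ub-Rho at 150nM final started the reaction, and fluorescence at 480/540 nm was recorded kinetically.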
# [2] = molecular target: Phosphoglycerate kinase, glycosomal (Trypanosoma brucei brucei) (UniProt P07378); experiment: qHTS Validation Assay to Find Inhibitors of Phosphoglycerate Kinase (AID 504547)
# Outline: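 Inhibition of the enzyme is judged by a Kinase-Glo Plus luminescent signal following a one-hour incubation at room temperature. Because 1,3-BPG is unstable, it is made in situ by GAPDH at 100nM final; no-PGK wells define the baseline.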
# [3] = molecular target: phosphoglycerate mutase (Leishmania major) (UniProt Q4Q090); experiment: qHTS Validation Assay to Find Inhibitors of Phosphoglycerate Mutase (AID 504548); conditions: Potency: inhibition qHTS; note: series mostly up to about 58 µM
# Outline: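 Lm PGAM 1.25nM final; 100 mM TEA pH 7.6, 5 mM MgCl2, 0.01% Tween-20; 45 min RT; Kinase-GloPlus, 10 min; end-point luminescence. Enzyme-free wells as negative controls.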
# [4] = qHTS for Inhibitors of ATXN expression: Validation of Cytotoxic Assay (AID 588349); note: potency is the fitted concentration of half-maximal effect
# Outline: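 HEK293 cells treated with titrated compound for 72 hr at 37 degrees C; viability read as intracellular ATP by CellTiter Glo luminescence.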
# [5] = qHTS for Inhibitors of ATXN expression: Validation (AID 588378); note: nearly all actives have a fitted effect of over 75% in size; note: potency is the fitted concentration of half-maximal effect
# Outline: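 After a 2 h attachment and 24 h compound incubation, HEK293-ATXN2-FFLuc wells are read for fluorescence at 405 nm excitation/525 nm emission as a viability measure, then for Bright-Glo luminescence reflecting ATXN2 expression.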
# Sequence of Ubiquitin carboxyl-terminal hydrolase 1 (Homo sapiens) (O94782 whole entry, looked up): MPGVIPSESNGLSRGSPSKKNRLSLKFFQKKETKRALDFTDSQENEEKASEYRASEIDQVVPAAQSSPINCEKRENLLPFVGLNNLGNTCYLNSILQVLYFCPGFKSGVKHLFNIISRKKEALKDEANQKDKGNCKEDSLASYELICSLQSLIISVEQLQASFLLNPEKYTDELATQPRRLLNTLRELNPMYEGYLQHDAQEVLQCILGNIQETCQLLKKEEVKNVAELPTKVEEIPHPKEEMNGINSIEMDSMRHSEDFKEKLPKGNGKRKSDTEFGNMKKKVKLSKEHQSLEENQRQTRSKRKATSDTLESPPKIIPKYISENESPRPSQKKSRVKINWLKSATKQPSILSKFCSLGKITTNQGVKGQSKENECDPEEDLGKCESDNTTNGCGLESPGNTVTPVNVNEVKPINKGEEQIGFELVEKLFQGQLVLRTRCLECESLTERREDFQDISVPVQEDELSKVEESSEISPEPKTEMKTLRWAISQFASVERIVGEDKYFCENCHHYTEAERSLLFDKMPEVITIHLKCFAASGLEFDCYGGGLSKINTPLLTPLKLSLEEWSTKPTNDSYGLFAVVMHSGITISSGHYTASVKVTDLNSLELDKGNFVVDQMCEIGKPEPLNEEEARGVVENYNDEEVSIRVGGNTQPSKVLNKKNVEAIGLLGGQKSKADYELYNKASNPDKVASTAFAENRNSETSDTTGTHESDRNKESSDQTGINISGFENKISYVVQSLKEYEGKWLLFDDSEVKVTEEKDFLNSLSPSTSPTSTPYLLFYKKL
# Sequence of phosphoglycerate mutase (Leishmania major) (Q4Q090 1-553): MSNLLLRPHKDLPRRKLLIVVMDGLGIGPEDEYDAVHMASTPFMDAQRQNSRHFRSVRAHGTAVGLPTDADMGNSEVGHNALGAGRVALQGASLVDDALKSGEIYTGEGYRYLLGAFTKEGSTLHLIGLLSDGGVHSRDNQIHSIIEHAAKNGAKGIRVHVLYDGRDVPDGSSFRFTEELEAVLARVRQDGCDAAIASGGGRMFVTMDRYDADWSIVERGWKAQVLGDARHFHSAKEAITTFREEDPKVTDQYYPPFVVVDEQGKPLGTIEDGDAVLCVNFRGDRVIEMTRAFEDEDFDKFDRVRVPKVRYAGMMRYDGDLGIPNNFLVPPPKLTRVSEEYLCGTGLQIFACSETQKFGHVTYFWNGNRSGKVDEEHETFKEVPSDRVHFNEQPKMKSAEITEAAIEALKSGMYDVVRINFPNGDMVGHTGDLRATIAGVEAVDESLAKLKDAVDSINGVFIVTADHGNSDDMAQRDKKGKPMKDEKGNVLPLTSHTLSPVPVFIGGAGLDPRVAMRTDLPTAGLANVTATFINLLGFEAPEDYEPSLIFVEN
# Sequence of Phosphoglycerate kinase, glycosomal (Trypanosoma brucei brucei) (P07378 whole entry, looked up): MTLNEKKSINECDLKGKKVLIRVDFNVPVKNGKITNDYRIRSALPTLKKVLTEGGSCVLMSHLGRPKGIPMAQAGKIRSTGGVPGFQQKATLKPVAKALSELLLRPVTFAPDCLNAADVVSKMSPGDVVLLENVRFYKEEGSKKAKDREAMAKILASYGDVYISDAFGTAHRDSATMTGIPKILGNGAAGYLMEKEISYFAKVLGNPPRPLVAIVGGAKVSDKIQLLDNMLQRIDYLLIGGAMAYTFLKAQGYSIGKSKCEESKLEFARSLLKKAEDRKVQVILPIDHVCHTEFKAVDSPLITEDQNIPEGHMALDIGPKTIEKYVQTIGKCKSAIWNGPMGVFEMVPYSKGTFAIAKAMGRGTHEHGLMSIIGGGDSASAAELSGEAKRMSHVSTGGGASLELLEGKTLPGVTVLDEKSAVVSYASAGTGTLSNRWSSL
smiles,measurement,setting,value
[O-][n+]1ccccc1SSc1cccc[n+]1[O-],Potency,[1],inactive
Nc1ncnc2c1ncn2[C@@H]1O[C@H](COP(=O)(O)CP(=O)(O)OP(=O)(O)O)[C@@H](O)[C@H]1O,Potency,[2],inactive
same,Potency,[3],inactive
same,Potency,[1],inactive
same,Potency,[4],inactive
Clc1ccccc1-c1nc(-c2ccncc2)no1,Potency,[1],inactive
CCCCCCCCc1ccc(-c2ccc(C(=O)O)cc2)cc1,Potency,[2],inactive
same,Potency,[3],inactive
same,Potency,[1],50.1 µM (active)
same,Potency,[4],inactive
same,Potency,[5],inactive
CCCC(=O)OC[C@@H](OC(=O)CCC)[C@@H](OC(=O)CCC)[C@H](Cn1c2nc(=O)[nH]c(=O)c-2nc2cc(C)c(C)cc21)OC(=O)CCC,Potency,[1],39.8 µM (active)
CCCCCCCCCCCCCCCC(=O)OC(C)C,Potency,[1],inactive
Oc1c(Br)cc(Br)c2cccnc12,Potency,[1],inactive
CC1(C)S[C@@H]2[C@H](NC(=O)[C@H](NC(=O)N3CCN(S(C)(=O)=O)C3=O)c3ccccc3)C(=O)N2[C@H]1C(=O)O,Potency,[1],inactive
CCOc1ccc2nc(S(N)(=O)=O)sc2c1,Potency,[1],inactive
NC(=O)C(c1ccccc1)(c1ccccc1)[C@@H]1CCN(CCc2ccc3c(c2)CCO3)C1,Potency,[1],inactive
C[S+](CC[C@H](N)C(=O)O)C[C@H]1O[C@@H](n2cnc3c(N)ncnc32)[C@H](O)[C@@H]1O (stereo partly specified),Potency,[1],inactive
CO/N=C(\C(=O)N[C@@H]1C(=O)N2C(C(=O)O)=C(COC(C)=O)CS[C@H]12)c1csc(N)n1,Potency,[3],inactive
same,Potency,[1],inactive
same,Potency,[4],inactive
same,Potency,[5],inactive
O=C(OCc1ccccc1)c1ccccc1,Potency,[1],inactive
O=C1C(SCCO)=C(SCCO)C(=O)c2ccccc21,Potency,[3],inactive
same,Potency,[1],15.8 µM (active)
same,Potency,[5],4.47 µM (active)
CSc1nc(N)c2ncn([C@@H]3O[C@H](COP(=O)(O)OP(=O)(O)OP(=O)(O)O)[C@@H](O)[C@H]3O)c2n1,Potency,[2],inactive
same,Potency,[3],inactive
same,Potency,[1],inactive
same,Potency,[4],inactive
same,Potency,[5],inactive
CC1(C)C[C@@H]1C(=O)N/C(=C\CCCCSC[C@H](N)C(=O)O)C(=O)O,Potency,[1],inactive
C=C(Nc1ccc(OCC)cc1)Nc1ccc(OCC)cc1,Potency,[1],inactive
c1ccc2sc(SN3CCOCC3)nc2c1,Potency,[1],inactive
CCCCC[C@H](O)/C=C/[C@@H]1[C@@H](C/C=C\CCCC(=O)O)[C@@H](O)C[C@H]1O,Potency,[1],inactive
N#C/C(=C\c1c[nH]c2ccccc12)C(=O)c1ccc(O)c(O)c1,Potency,[3],inactive
same,Potency,[1],inactive
same,Potency,[4],inactive
same,Potency,[5],inactive
O=C(O)COc1ccc(C(=O)c2cccs2)c(Cl)c1Cl,Potency,[1],inactive
O=C1CN(/N=C/c2ccc(-c3ccc([N+](=O)[O-])cc3)o2)C(=O)N1,Potency,[1],inactive
Nc1c(CC(=O)O)cccc1C(=O)c1ccc(Br)cc1,Potency,[1],inactive
C[N+](C)(C)CCOP(=O)(O)OP(=O)([O-])OC[C@H]1O[C@@H](n2ccc(N)nc2=O)[C@H](O)[C@@H]1O,Potency,[2],inactive
same,Potency,[3],inactive
same,Potency,[1],inactive
same,Potency,[4],inactive
same,Potency,[5],inactive
CCN(CC)c1ncnc2c1ncn2[C@@H]1O[C@H](COP(=O)(O)OP(=O)(O)C(Br)(Br)P(=O)(O)O)[C@@H](O)[C@H]1O,Potency,[2],inactive
same,Potency,[3],inactive
same,Potency,[1],inactive
same,Potency,[4],inactive
same,Potency,[5],inactive
CCCCCC[C@@H](O)C/C=C\CCCCCCCC(=O)O,Potency,[1],inactive
Cc1c(Nc2ncccc2C(=O)O)cccc1C(F)(F)F,Potency,[1],inactive
CCCSc1ccc2nc(NC(=O)OC)[nH]c2c1,Potency,[1],inactive
O=C(O)[C@H](O)[C@@H](O)[C@H](O)[C@H](O)CO,Potency,[1],inactive
S=c1[nH]c2ccccc2s1,Potency,[1],inactive
COc1cc(/C=C/C(=O)N2CCN(CC(=O)N3CCCC3)CC2)cc(OC)c1OC,Potency,[1],inactive
Cc1cc(O)c2ccccc2c1O,Potency,[1],inactive
CC(C(=O)O)c1ccc(C(=O)c2cccs2)cc1 (stereo unspecified),Potency,[1],inactive
O=C(O)[C@H](CC(=O)N1C[C@H]2CCCC[C@H]2C1)Cc1ccccc1,Potency,[1],inactive
Cc1nc2ccccc2n1Cc1ccc(Cl)cc1,Potency,[1],inactive
CCCCCCCCCCCCCCCCCC(=O)NCC(COP(=O)([O-])OCC[N+](C)(C)C)OCC (stereo unspecified),Potency,[2],inactive
same,Potency,[3],inactive
same,Potency,[4],17.8 µM (active)
N.N.N.N.N.N.N.N.N.N.N.N.N.N.O.O.[Ru+4].[Ru+5].[Ru+5],Potency,[4],28.2 µM (active)
